In PubChem BioAssay AID1981 (Southern Research Specialized Biocontainment Screening …, 2009) one finds outcome data, which are given here for 73 compounds.

The whole screen tested about 2,200 compounds, of which about 480 (22%) were called active. How the calls were made is not given here. Only a sample is shown. Results with a measured potency or affinity are listed apart.

The experiment is described as follows: S. Typhimurium GFP fluorescence modified counterscreen for PhoP regulon inhibitor project dose response (AID 1981). The settings on record: 4 h; series mostly up to 150 µM. In general terms: A counterscreen serves to expose hits that act by an unwanted route or on another target.
On to `COC(=O)CCC(=O)Nc1ccc(Cl)c(Cl)c1`, for which the compound was called inactive.
On to `S=C(Nc1ccc(Cl)c(Cl)c1)N1CCOCC1`, for which the outcome was inactive.
In the case of `CCC(Sc1ncccc1C(=O)OC(C)C)C(=O)N1CCOCC1` (stereo not drawn), the outcome was inactive.
As to `O=C(CSc1ccc2c(c1)OCCO2)NCCc1ccc(Cl)cc1Cl`, the compound was called inactive.
Take `CCOC(=O)/C(=C/C=C/c1ccccc1)NC(=O)c1ccccc1`: the outcome was inactive.
As for `Cc1[nH]c2ccccc2c1/C=N/O`, the entry is “inactive”; as for `COc1ccc2[nH]c(S(=O)Cc3ncc(C)c(OC)c3C)nc2c1` (stereo not drawn), “inactive”; as for `Oc1ccc(-c2n[nH]c(=S)n2-c2ccc3c(c2)OCCO3)c(O)c1`, “inactive”.
Regarding `Cc1ccc(Nc2nc(CSc3nnc(-c4cccnc4)n3-c3ccccc3F)cs2)cc1`, the result was inactive.
With `COc1ccc(OC)c(S(=O)(=O)N(C)CC(=O)N2CCc3ccccc3C2)c1`, the result was inactive.
The result for `COc1cc(C)nc(Nc2nc(C)c(C(C)=O)s2)n1` reads “inactive”; that for `COC(OC)c1nc(SCC(=O)Nc2cccc(Cl)c2)ncc1C(=O)O`, “inactive”.
For `C#CCn1cc(/C=N/Nc2nc3ccccc3[nH]2)c2ccccc21`, the outcome was inactive.
Turning to `C(=C\c1ccccc1)/C=N/Nc1nc2ccccc2[nH]1`, the call was inactive.
For the compound `CCN(CC)c1ccc(/C=N/NC(=S)NCc2ccccc2)c(O)c1`, the call was inactive.
The result for `CN(c1cccc(Cl)c1)S(=O)(=O)c1cccc(C(=O)Nc2nc3ccccc3[nH]2)c1` reads “inactive”.
As for `CN1CCN(S(=O)(=O)c2ccc(-c3ccccc3)cc2)CC1`, the entry is “inactive”; as for `COc1ccc(C2=Nc3cccc4cccc(c34)N2)cc1`, “inactive”; as for `Cc1ccc(CNC(=O)c2cccc(S(C)(=O)=O)c2)cc1`, “inactive”.
Turning to `COc1ccc(-c2nnc(SCC(=O)NCc3ccco3)o2)cc1`, the compound was called inactive.
For the compound `Cc1ccc(S(=O)(=O)NCCC(=O)OCn2nnc3ccccc3c2=O)cc1`, the result was inactive.
Consider `CN1/C(=C/C2CC(=O)N(c3cccc4ccccc34)C2=O)C(C)(C)c2ccccc21` (stereo not drawn), for which the compound was called inactive.
As for `CN1/C(=C/C=N/NC(=O)c2ccc([N+](=O)[O-])cc2)C(C)(C)c2ccccc21`, the entry is “inactive”; as for `COC(=O)c1cc(C#N)c(Oc2cccc(C)c2C)nc1C`, “inactive”; as for `Cc1c(/C=C/C(=O)c2ccccc2)cnn1C`, “inactive”.
On to `O=C1c2ccccc2C2=Nc3ccccc3SC(c3cccc(F)c3)C12` (stereo not drawn), for which the call was inactive.
As for `Cn1c(N)c(C(=O)COC(=O)C2CCCCC2)c(=O)n(C)c1=O`, the entry is “inactive”.
The result for `COc1ccccc1NCCC(=O)OCC(=O)NC1CCCCCC1` reads “inactive”.
As for `O=c1c2ccccc2nc(-c2ccco2)n1-c1nccs1`, the entry is “inactive”.
Regarding `CNc1nc(Sc2ccccc2)cc(C(F)(F)F)n1`, the call was inactive.
As to `CC(=O)Nc1c(C#N)c(C(C)(C)C)cn1C`, the outcome was inactive.
As for `CCOC(=O)c1ccc(N2CCN(c3ccc(F)cc3)CC2)c(NC(=O)Nc2cccc(OC)c2)c1`, the result was inactive.
For `COc1ccccc1-c1c(C#N)c(N)nc2c1CCc1ccccc1-2`, the call was inactive.
With `CCOC(=O)Cc1ccc2sc(-c3ccccc3)nc2c1`, the compound was classed as inactive.
Take `CCOC(=O)CSc1nc2c(sc(=S)n2-c2ccccc2)c(=O)n1-c1ccc(OC)cc1OC`: the result was inactive.
As for `Cc1ccc2cc(C(=O)O)c(C)nc2c1`, the entry is “inactive”; as for `COc1cccc(C=NCC(C)N=Cc2cccc(OC)c2O)c1O` (stereo not drawn), “inactive”.
Consider `N/C(=N\OC(=O)Nc1ccc(Cl)cc1)c1ncc(C(F)(F)F)cc1Cl`, for which the outcome was inactive.
Regarding `N#C/C(=C\c1ccc(F)c(F)c1)C(=O)NC1CCCCC1`, the result was inactive.
Take `N#CC(C#N)=c1ccc2c(c1)NC1(CCCCC1)N=2`: the compound was called inactive.
The result for `CCCCCCCSc1cc(OC)c(CCN(C)C)cc1OC` reads “inactive”; that for `CCCCn1nnnc1NCc1cc(OC)c(OC)cc1OC`, “inactive”; that for `COc1ccccc1NS(=O)(=O)c1cc(NC(=S)Nc2cc(C)cc(C)c2)ccc1Cl`, “inactive”.
Take `COc1ccc(CCNC(=O)c2ccc(CN3CCOCC3)cc2)cc1`: the outcome was inactive.
The result for `CN(C(=S)Nc1ccc(Oc2ccccc2)cc1)c1ccc(O)cc1` reads “inactive”; that for `OCCN(CCO)CC(O)Cn1c2ccccc2c2ccccc21` (stereo not drawn), “inactive”.
Regarding `O=S(=O)(c1ccccc1)N(CC(O)Cn1c2ccccc2c2ccccc21)c1ccccc1` (stereo not drawn), the call was inactive.
For the compound `CCOC(=O)C1CCCN(S(=O)(=O)c2ccc(Br)c(OC)c2)C1` (stereo not drawn), the compound was classed as inactive.
As for `Cc1cc(C)nc(N2CCCC(C(=O)Nc3ccc4nc(C)c(C)nc4c3)C2)n1` (stereo not drawn), the compound was called inactive.
In the case of `Nc1nnc(SCc2ccc3c(c2)OCO3)s1`, the outcome was inactive.
With `O=C(c1cn(-c2ccccc2)nc1-c1cccnc1)N1CCCCC1`, the call was inactive.
Turning to `Cc1cccc(-n2nc3c(c2NC(=O)c2ccco2)CSC3)c1C`, the outcome was inactive.
Regarding `O=[N+]([O-])c1nn(-c2cccc(Cl)c2)n(O)c1=NCc1cccnc1`, the call was inactive.
As to `Cc1nc(N2CCN(c3ccccc3)CC2)nc2c1C(=O)CC(C)C2` (stereo not drawn), the compound was called inactive.
Turning to `Cc1ccccc1NC(=S)NC1CCN(Cc2ccccc2)CC1`, the outcome was inactive.
The result for `CCCCC1(CCCC)C(=O)NC(=Nc2cccc(C)c2)NC1=O` reads “inactive”.
As to `CCn1cc(C(=O)O)c(=O)c2cc(F)c(N3CCN(C(=S)NC(=O)c4ccccc4Cl)CC3)cc21`, the compound was called inactive.
With `O=C(Cn1cnc2scc(-c3ccccc3)c2c1=O)N1CCOCC1`, the compound was classed as inactive.
Take `Cc1ccccc1-n1nc(-c2ccc(N)cc2)cc1N`: the outcome was inactive.
In the case of `N#CCOC(=O)c1sccc1-n1cccc1`, the compound was called inactive.
As for `COc1ccc(/C=C(\NC(=O)/C=C/c2ccco2)C(=O)NCCc2nc3ccccc3[nH]2)cc1`, the call was inactive.
As for `S=C(NCc1cccnc1)Nc1ccc(Cl)cc1`, the entry is “inactive”; as for `O=[N+]([O-])c1ccc(Sc2nc3ccccc3o2)c([N+](=O)[O-])c1`, “inactive”; as for `COc1ccc(-c2csc(NCc3ccco3)n2)cc1`, “inactive”.
For the compound `N#CC1=C(N)SC(N)=C(C#N)C1c1ccc([N+](=O)[O-])cc1`, the result was inactive.
In the case of `COc1cccc2c(=O)c3c(cnn3C)n(C)c12`, the compound was classed as inactive.
Regarding `COc1ccc(-c2cc(C(=O)O)[nH]n2)cc1OC`, the compound was classed as inactive.
Take `Cn1c(-c2ccc(N)cc2)nc2ccccc21`: the compound was called inactive.
The result for `CCC(=O)NC1=C(NC(C)c2ccccc2)C(=O)c2ccccc2C1=O` (stereo not drawn) reads “inactive”; that for `COC(=O)c1sc2ccccc2c1-n1cccc1C(=O)C(=O)Nc1ccc(Cl)cc1`, “inactive”; that for `Cn1c(=O)n(CC(=O)Nc2ccccc2)c2ccccc21`, “inactive”.
`COc1ccc(C(=O)Nc2cc(C)ccc2NC(=O)COc2ccccc2)cc1`: the compound was classed as inactive.
The result for `CCN(Cc1ccccc1)C(=O)CN1C(=S)NC(C)(C)CC1C` (stereo not drawn) reads “inactive”.
